Data from PubChem BioAssay (NCATS).
Results filed as inconclusive are left out. The source made the active and inactive calls. The call rests on the fitted dose curve; in most records, active means well fitted inhibition curve with a large enough effect; inconclusive means small, poorly fitted or top-dose-only effect; inactive means flat fitted curve, though single readings scatter. Where a SMILES comes first, the peptide text is derived from it.

Tests used:
Test in all cases: Cytotoxic Profiling of Annotated Libraries Using Quantitative High-Throughput Screening (AID 1296008); further: nearly all actives have a fitted effect of over 60% in size
Conditions in all cases: Five cell lines viability, CellTiter-Glo ATP luminescence, 48-72 h; max response: stronger effect = lower value
CRL-7250 = normal cell line; test system: CRL-7250
Method in brief: (§1)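 Compounds were pin-transferred onto cells and incubated 48 or 72 hr at 37 degree Celsius, 95% humidity. CellTiter-Glo was added, plates sat 10 min at room temperature, then ATP-coupled luminescence was imaged as the viability read-out.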

HEK293 = test system: HEK293
Method in brief: as §1

HaCat = test system: HaCat
Method in brief: as §1

KB-3-1 = test system: KB-3-1
Method in brief: as §1

NIH3T3 = test system: NIH3T3
Method in brief: as §1

Measured: max response
On the % scale 0 is the no-effect control and ±100 the full control effect.

COc1ccc([C@H]2OC[C@H]3[C@@H]2CO[C@@H]3c2ccc(O[C@@H]3O[C@H](CO)C(O)[C@H](O)[C@H]3O)c(OC)c2)cc1OC (stereo not given in full)
inactive: CRL-7250 -2.87% | HEK293 1.89% | HaCat -9.63% | KB-3-1 -3.78% | NIH3T3

CCCCS(=O)(=O)NC(Cc1ccc(OCCCCC2CCNCC2)cc1)C(=O)O (stereo not given)
inactive: CRL-7250 -1.48% | HEK293 -14% | HaCat 4.29% | KB-3-1 0.365% | NIH3T3

COc1ccc(OC)c(C2C(C#N)=C(N)Oc3n[nH]c(-c4ccc5ccccc5c4)c32)c1 (stereo not given)
inactive: CRL-7250 | HEK293 0.943% | HaCat -8.38% | KB-3-1 | NIH3T3

C/C=C(\C)C(=O)OC1C(C)C2(O)C3C=C(C)C(=O)C3CC(CO)=CC2C2C(C)(C)C12OC(C)=O (stereo not given)
inactive: CRL-7250 -31.4% | HEK293 -25.8% | HaCat 4.78% | KB-3-1 2.42% | NIH3T3

COc1ccc(CCC(=O)O)c(O[C@@H]2O[C@H](CO)[C@@H](O)[C@H](O)[C@H]2O)c1
inactive: CRL-7250 | HEK293 -2.75% | HaCat 3.93% | KB-3-1 -5.8% | NIH3T3

CC(CCO)CCC1C2(C)CCCC(C)(C)C2CC[C@@]1(C)O (stereo not given in full)
inactive: CRL-7250 | HEK293 -13.3% | HaCat -19.9% | KB-3-1 7.08% | NIH3T3

CC1=CCC2C(C)(C)CCCC2(C)C1CC12OC1C(O)C(CO)=CC2O (stereo not given)
inactive: CRL-7250 3.52% | HEK293 -6.22% | HaCat -4.23% | KB-3-1 9.42% | NIH3T3

CC(=O)OC1(C)CC(O)C2(O)C=COC(OC3OC(CO)C(O)C(O)C3O)C12 (stereo not given)
inactive: CRL-7250 | HEK293 4.36% | HaCat 0.0573% | KB-3-1 3.54% | NIH3T3

C=C1C(=O)OC2CC(COC(=O)C(C)C)=C(C(C)CCCOC(C)=O)[C@@H](OC(C)=O)C12 (stereo not given in full)
inactive: CRL-7250 -4.9% | HEK293 5% | HaCat 4.28% | KB-3-1 | NIH3T3

COc1ccc(CCC(=O)c2c(O)cc(O[C@@H]3O[C@H](CO)[C@@H](O)[C@H](O)[C@H]3O[C@@H]3O[C@@H](C)[C@H](O)[C@@H](O)[C@H]3O)cc2O)cc1O
inactive: CRL-7250 -2.32% | HEK293 0.838% | HaCat 4.19% | KB-3-1 | NIH3T3

CC1=CC(=O)CC(C)(C)C1/C=C/C(C)OC1OC(COC2OCC(O)C(O)C2O)C(O)C(O)C1O (stereo not given)
inactive: CRL-7250 0.665% | HEK293 -4.28% | HaCat -0.25% | KB-3-1 9.19% | NIH3T3

O=C(O)C(Cc1ccccc1)NC(=O)C1CCCN1 (stereo not drawn) (H-Pro-Phe-OH; configuration not given here)
inactive: CRL-7250 -5.01% | HEK293 0.403% | HaCat -6.92% | KB-3-1 | NIH3T3

C=C1C2CCC3C(CCC4[C@@]3(C)CCC[C@@]4(C)C(=O)O)(C2)[C@@H]1OC(=O)/C(C)=C\C (stereo not given in full)
inactive: CRL-7250 -44.5% | HEK293 -104% | HaCat -0.634% | KB-3-1 2.48% | NIH3T3

C[C@]1(OC(=O)/C=C\c2ccc(O)cc2)C[C@@H](O)[C@]2(O)C=CO[C@@H](O[C@@H]3O[C@H](CO)[C@@H](O)[C@H](O)[C@H]3O)C12 (stereo not given in full)
inactive: CRL-7250 -13.5% | HEK293 -4.97% | HaCat -23.9% | KB-3-1 | NIH3T3

COc1cc(/C=C/C(=O)O[C@H]2[C@H](O)[C@@H](CO)O[C@@]2(CO)O[C@H]2O[C@H](CO)[C@@H](O)[C@H](O)[C@H]2O)cc(OC)c1O
inactive: CRL-7250 | HEK293 -9.27% | HaCat -10.1% | KB-3-1 3.15% | NIH3T3

COc1c(-c2ccc(O)cc2)cc(OC)c2c1oc1cc(O)c(OC3OC(CO)C(O)C3O)cc12 (stereo not given)
inactive: CRL-7250 -0.713% | HEK293 -3.64% | HaCat -7.87% | KB-3-1 | NIH3T3

CCCNCCOc1ccc(NC(=O)c2c[nH]c3c2C(=O)CCC3)cc1F
inactive: CRL-7250 -8.08% | HEK293 -31.5% | HaCat -4.5% | KB-3-1 6.85% | NIH3T3

CC1=COC(OC2OC(CO)C(O)C(O)C2O)C2C(CO)CC(OC(=O)/C=C/c3ccc(O)cc3)C12 (stereo not given)
inactive: CRL-7250 0.792% | HEK293 0.352% | HaCat 1.84% | KB-3-1 | NIH3T3

C=C1CC[C@]2(C(=O)O[C@@H]3O[C@H](CO)[C@@H](O)[C@H](O)[C@H]3O)CC[C@]3(C)C(=CCC4[C@@]5(C)C[C@H](O)[C@@H](O[C@@H]6O[C@H](C(=O)O)[C@@H](O)[C@H](O)[C@H]6O)[C@](C)(C=O)C5CC[C@]43C)C2C1 (stereo not given in full)
inactive: CRL-7250 4.09% | HEK293 -16.5% | HaCat -21.8% | KB-3-1 9.97% | NIH3T3

COC(=O)C1=COC(OC2OC(CO)C(O)C(O)C2O)C2C(C)CC(=O)C12O (stereo not given)
inactive: CRL-7250 | HEK293 2.83% | HaCat -24.6% | KB-3-1 | NIH3T3

CC1(O)CCC2C(C3C1CCC3(C)O)C2(C)C (stereo not given)
inactive: CRL-7250 3.06% | HEK293 0.939% | HaCat 2.93% | KB-3-1 7.36% | NIH3T3

CC(C)(C)NS(=O)(=O)c1ccc(-c2ccc3[nH]nc(N)c3c2)cc1
inactive: CRL-7250 -6.71% | HEK293 -2.12% | HaCat -19% | KB-3-1 8.07% | NIH3T3

CC/C=C\[C@H](O)[C@H](O)C1=C(C)C(=O)[C@]2(O1)C(=O)N[C@@](O)(C(=O)c1ccccc1)[C@@H]2O
inactive: CRL-7250 | HEK293 2.91% | HaCat -6.31% | KB-3-1 | NIH3T3

O=S(=O)(O)c1ccc(Nc2ncnc3c2ncn3[C@@H]2O[C@H](CO)[C@@H](O)[C@H]2O)cc1
inactive: CRL-7250 | HEK293 -6.97% | HaCat -25.7% | KB-3-1 | NIH3T3

CCC(=O)OCC(=O)[C@@]1(OC(=O)CC)[C@@H](C)C[C@H]2[C@@H]3CCC4=CC(=O)C=C[C@]4(C)[C@@]3(F)[C@@H](O)C[C@@]21C
inactive: CRL-7250 -9.64% | HEK293 -7.33% | HaCat -29.8% | KB-3-1 | NIH3T3

Nc1nc(COC(=O)c2ccc([N+](=O)[O-])cc2)nc(Nc2ccccc2)n1
inactive: CRL-7250 -7.38% | HEK293 -16.5% | HaCat -9.19% | KB-3-1 -4.58% | NIH3T3

C/C(=C\C1CCC(C)C2CCC3(C)OC123)C(=O)O (stereo not given)
inactive: CRL-7250 -0.564% | HEK293 -3.45% | HaCat 4.2% | KB-3-1 8.09% | NIH3T3

CC1(C)C=Cc2c(ccc3c2[N+]([O-])=C2C3(O)CC34NC(=O)C5(CCCN5C3=O)CC4C2(C)C)O1 (stereo not given)
inactive: CRL-7250 -1.3% | HEK293 -1.32% | HaCat -0.0821% | KB-3-1 | NIH3T3

CC1=C2CC(=O)C(C)CC/C=C(\C)CC2(O)OC1=O (stereo not given)
inactive: CRL-7250 -4.8% | HEK293 0.476% | HaCat 2.42% | KB-3-1 3.81% | NIH3T3

Cc1nnc(-c2ccc3occ(-c4ccc(S(C)=O)cc4)c3c2)o1 (stereo not given)
inactive: CRL-7250 | HEK293 -3.27% | HaCat -2.4% | KB-3-1 | NIH3T3

C=Cc1cc2oc(-c3ccc(O)c(F)c3)nc2cc1O
inactive: CRL-7250 | HEK293 -3.32% | HaCat -11% | KB-3-1 | NIH3T3

Cn1cc(Nc2cnccc2C(=O)O)c2cccnc21
inactive: CRL-7250 1.11% | HEK293 -5.52% | HaCat 4.86% | KB-3-1 | NIH3T3

C=C1C(OC(C)=O)CCC2(C)CCC(C(C)(C)O)CC12 (stereo not given)
inactive: CRL-7250 -5.46% | HEK293 -1.52% | HaCat -5.19% | KB-3-1 1.41% | NIH3T3

Nc1nc2c(nc(Sc3ccc(Cl)cc3)n2[C@@H]2O[C@@H]3COP(=O)(O)O[C@H]3[C@H]2O)c(=O)[nH]1
inactive: CRL-7250 1.71% | HEK293 1.54% | HaCat -3.37% | KB-3-1 | NIH3T3

C=CC(C)(O)CC/C=C(\C)C(=O)O[C@@H]1[C@@H](O)[C@H](OC(C)(C=C)CC/C=C(\C)C(=O)O)O[C@H](CO)[C@H]1OC(=O)/C(C)=C/CCC(C)(O)C=C (stereo not given in full)
inactive: CRL-7250 | HEK293 -0.372% | HaCat -21.2% | KB-3-1 | NIH3T3

CC1(C)CC[C@]2(C(=O)O)CC[C@]3(C)C(=CCC4[C@@]5(C)C(=O)C[C@H](O)[C@@](C)(CO)C5CC[C@]43C)[C@@H]2C1 (stereo not given in full)
inactive: CRL-7250 -2.6% | HEK293 3.17% | HaCat -1.1% | KB-3-1 8.25% | NIH3T3

Cc1nc2cc(-c3cc(F)cc(C#N)c3)ccc2s1
inactive: CRL-7250 -5.31% | HEK293 -12.9% | HaCat -10.9% | KB-3-1 0.518% | NIH3T3

Cn1cc(CCn2cnc(-c3cnn(C)c3)c2-c2ccc(C#N)cc2)cn1
inactive: CRL-7250 -0.888% | HEK293 0.036% | HaCat -11.5% | KB-3-1 | NIH3T3

CC1(CO)CCCC2(C)C3COC(=O)C3=CC(O)C12 (stereo not given)
inactive: CRL-7250 1.03% | HEK293 -8.01% | HaCat -5.37% | KB-3-1 | NIH3T3

O=C(N[C@H](Cc1ccccc1)C(=O)O)c1sc2cc(F)ccc2c1Cl
inactive: CRL-7250 2.45% | HEK293 -2.83% | HaCat -0.292% | KB-3-1 | NIH3T3
